The campaign covered roughly 330,000 compounds. About 4,900 (1.5%) were called active.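 How the source made its calls: active means inhibition above about 50% at the single test dose (limit read from the data); inactive means the rest.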 For the sample, actives were picked, then their nearest neighbours and some compounds at random.
What follows are molecules tested against Sentrin-specific protease 7 (Homo sapiens) (UniProt Q9BQF6) (assay: blockers of human SENP7 peptidase activity – biochemical, luminescence, uHTS, primary screen (AID 434973;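 further: plate controls were DMSO with enzyme for no effect and no enzyme buffer wells for full effect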)). Details: recombinant SENP7, Z-RLRGG-aminoluciferin luminescence, 40 min; at 5 µM; hits give high values.

SMILES	inhibition
CCSc1nc2c(c(=O)[nH]1)C(c1cccnc1)C(C(=O)OC(C)C)=C(C)N2 (configuration not stated)	11% (inactive)
Cc1ccc(Nc2nc(Cl)c(C=O)s2)cc1	52.6% (active)
O=C(N[C@@H](Cc1ccccc1)C(=O)OCc1ccccc1)c1nc[nH]c1C(=O)N[C@@H](Cc1ccccc1)C(=O)OCc1ccccc1	4.7% (inactive)
CCc1noc(C)c1C(=O)N1CCN(S(=O)(=O)c2cccc(C(F)(F)F)c2)CC1	0.961% (inactive)
Cc1[nH]n(-c2ccc([N+](=O)[O-])cc2)c(=O)c1C=NCCN1CCN(C(=O)c2ccccc2F)CC1	82.4% (active)
CC[N+](C)(CC)CCC[n+]1c(-c2ccccc2)c2cc(N)ccc2c2ccc(N)cc21	96.3% (active)
C/C(=N\NC(=O)CC(C)C)c1c(C(F)(F)F)[nH]n(-c2nc3ccccc3s2)c1=O	98.7% (active)
N/C(=N\OC(=O)CCC1CCCCC1)c1ccccn1	82% (active)
COCCNc1cc(-c2ccccc2)nc2cc(-c3cccc(F)c3)nn12	-7.71% (inactive)
Cn1c(-c2ccco2)nc2cc3ccccc3cc21	98.5% (active)
CC(NC(=O)c1ccco1)c1ccc2c(c1)OCO2 (configuration not stated)	9% (inactive)
CC(=O)Nc1ccc(S(=O)(=O)N2CCC(C(=O)N[C@@H](Cc3ccccc3)C(=O)O)CC2)cc1	-6.11% (inactive)
COc1ccccc1N1CC(O)=C(c2nc3ccccc3s2)C1=N	-12.5% (inactive)
CCCCn1c(N)c(N(CCC(C)C)C(=O)CC2OC(=O)c3ccccc32)c(=O)[nH]c1=O (configuration not stated)	0.323% (inactive)
CC[C@]12c3[nH]c4cc(CCC(=O)N(C)C)ccc4c3CCN1C(=O)[C@@H](CC(=O)NCCCn1ccnc1)C[C@@H]2C(=O)N1CCN(C(=O)C2CC2)CC1	-1.68% (inactive)
Cc1cc(C)nc(NC(=O)c2cccc([N+](=O)[O-])c2)c1	2.66% (inactive)
CCn1c(CC(=O)Nc2ccccc2C)nnc1SCC(=O)NC1=NCCS1	-7.93% (inactive)
O=C(NCCc1ccccc1)C1CC1	-1.24% (inactive)
COc1cc(C#Cc2ccc3cc(CCCO)oc(=O)c3c2)cc(OC)c1	79.7% (active)
OC(COCC1COc2ccccc2O1)CN1CCN(c2ccc(F)cc2)CC1 (configuration not stated)	-0.332% (inactive)
O=C(Oc1ccc(C(=S)N2CCOCC2)cc1)c1ccc(F)cc1	2.03% (inactive)

SMILES	inhibition
COc1ccc(NC(=O)C2COc3ccccc3O2)cc1 (configuration not stated)	-20.8% (inactive)
CC(C)COC(=O)n1c(=O)oc2ccc(S(=O)(=O)N3CCCCC3)cc21	-5.94% (inactive)
CCc1noc(C)c1C(=O)Nc1nc(-c2ccccc2)cs1	0.582% (inactive)
COc1ccc(C(=O)Cc2cnn(-c3ccccc3)c2)c(O)c1	5.94% (inactive)
NCCCC[C@@H]1NC(=O)[C@H](CCC(=O)O)NC(=O)c2cc([N+](=O)[O-])cc(I)c2NCC[C@@H](C(N)=O)NC1=O	0.545% (inactive)
NC(=O)c1ccc(Nc2ccc3nonc3c2[N+](=O)[O-])cc1	-0.507% (inactive)
CC1CCN(C(=O)C2CCN(S(=O)(=O)N3CCC4(CC3)OCCO4)CC2)CC1	6.94% (inactive)
CCn1nccc1C(=O)Nc1ccc(S(=O)(=O)NC23CC4CC(CC(C4)C2)C3)cc1	-4.42% (inactive)
COc1cccc(/C=C/c2ccc3ccccc3n2)c1OC(C)=O	-1.58% (inactive)
CCCCCc1ccc(-c2ccc(OCC)cc2)nc1	11.8% (inactive)
O=C(CCc1nc2sc3c(c2c(=O)[nH]1)CCCC3)NCC(=O)Nc1ccccc1Br	2.2% (inactive)
Cc1ccc(C(=O)O/N=C(\N)c2ccccn2)cc1Cl	95.8% (active)
O=C(Nc1cc2ccccc2oc1=O)C1CCCCC1	0.223% (inactive)
CCC(=O)NC(Nc1cc(C)ccn1)(C(F)(F)F)C(F)(F)F	98.5% (active)
N#C/C(C(=S)Nc1ccccc1)=C1/NN=C(N2CCOCC2)N1c1ccccc1	-1.15% (inactive)
CCCCN1Cc2c(nc3cc(-c4ccccc4)[nH]n3c2=O)C1=O	-4.67% (inactive)
CCCCN(CC(=O)NC(C)(C)C)C(=O)C(=O)Nc1ccc2c(c1)OCCO2	-0.161% (inactive)
C/C(CC(=O)N1CCN(C=O)CC1)=N\NC(=O)c1ccc(Br)cc1	4.47% (inactive)
Cc1ccc(N/C=C/C(=O)c2ccccc2)cc1C	91.8% (active)
COc1ccc(CC(=O)N2N=C(C)CC2(O)C(F)(F)F)cc1 (configuration not stated)	-2.12% (inactive)
CC(C)C1C2=C(CC(C)(C)CC2=O)ON1c1ccccc1 (configuration not stated)	3.53% (inactive)

SMILES	inhibition
CCOc1ccc(-n2c(SCC(N)=O)nnc2-c2ccco2)cc1	6.82% (inactive)
Cc1cc2oc(=O)cc(CN3CCN(S(=O)(=O)c4cccs4)CC3)c2cc1C(C)C	8.53% (inactive)
CCC(=NC1CC(C)(C)NC(C)(C)C1)C1=C(O)CC(C)(C)CC1=O	-2.04% (inactive)
CCn1c(NC(=O)c2nn(C)cc2Br)nc2ccccc21	-3.05% (inactive)
COc1ccc(C(=O)Nc2cccc(S(C)(=O)=O)c2)cc1	0.473% (inactive)
COC(=O)Cc1csc(/N=C/c2c(O)n(-c3cccc(C(F)(F)F)c3)c(=O)c3ccccc23)n1	-1.46% (inactive)
N/C(=N\OC(=O)c1ccc2c(c1)OCO2)c1ccc(Br)cc1	71.1% (active)
COc1ccc(C(=O)NC2CCN(C(=O)Nc3ccc(F)cc3)CC2)cc1	-1.37% (inactive)
COc1ccccc1C(=O)Nc1ccc(C)c(S(=O)(=O)N2CCCCC2)c1	-5% (inactive)
CC(C)c1ccc(C2C(C#N)=C(N)Oc3c2oc(CO)cc3=O)cc1 (configuration not stated)	3.37% (inactive)
O=C(CC1OC(=O)c2ccccc21)NC1CCCCC1 (configuration not stated)	1.77% (inactive)
Cc1ccc(S(=O)(=O)NCC(=O)N(CC(=O)NC(C)(C)C)Cc2cccs2)cc1	0.604% (inactive)
Cc1noc(C)c1/C=N/Nc1ccc2ccccc2n1	52.5% (active)
O=C(COc1ccccc1O)NC1CCCC1	-1.19% (inactive)
COc1ccc(C2=NS(=O)(=O)N(C)C(C(=O)N3CCCCC3)=C2)cc1	-5.66% (inactive)
CCC1CCCCN1C(=S)Nc1ccc(S(=O)(=O)Nc2ncccn2)cc1 (configuration not stated)	-9.27% (inactive)
Cc1csc(NC(=O)c2ccc(C)s2)n1	0.528% (inactive)
O=C(Nc1nnc(-c2ccccc2)o1)c1cccc(S(=O)(=O)N2CCOCC2)c1	-5.26% (inactive)
Cc1noc(C)c1COC(=O)COc1ccc(-c2ccccc2)cc1	6.3% (inactive)
COc1cc(SC)ccc1C(=O)Nc1cc(C)ccn1	60.6% (active)

Source: PubChem BioAssay AID434973 (Sanford-Burnham Center for Chemical Genomics, 2010)
